Laboratory results as given in PubChem BioAssay (EPA / NIEHS).
Active and inactive are the calls of the source. Rule for the calls: active = hit-call score of the fitted dose curve at least 0.9, where 1 is the maximum; inactive = score below 0.9.

What was measured:
[1] = ATG_GLI_CIS: Attagene CIS-FACTORIAL HepG2 Assay for human Zinc Finger Protein GLI1 (AID 2282945); conditions: HepG2, Attagene cis-factorial reporter mRNA, GLI element; actives raise or lower the signal
How it was run: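 HepG2 cells transiently transfected with cis-promoter multiplexed reporter units report endogenous transcription factor activity. After 24 h chemical exposure, reporter mRNA was quantified by RT-PCR, 6-FAM labelling, HpaI digestion and capillary electrophoresis, with bidirectional fitting against DMSO.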

[2] = target: Bile acid receptor (Homo sapiens) (UniProt Q96RI1); assay: ATG_IR1_CIS: Attagene CIS-FACTORIAL HepG2 Assay for human Nuclear Receptor Subfamily 1 Group H Member 4 (NR1H4), IR1 submotif (AID 2282946); conditions: IR1 reporter transcription, actives raise or lower the signal
Sequence of Bile acid receptor (Homo sapiens) (Q96RI1 whole entry, looked up): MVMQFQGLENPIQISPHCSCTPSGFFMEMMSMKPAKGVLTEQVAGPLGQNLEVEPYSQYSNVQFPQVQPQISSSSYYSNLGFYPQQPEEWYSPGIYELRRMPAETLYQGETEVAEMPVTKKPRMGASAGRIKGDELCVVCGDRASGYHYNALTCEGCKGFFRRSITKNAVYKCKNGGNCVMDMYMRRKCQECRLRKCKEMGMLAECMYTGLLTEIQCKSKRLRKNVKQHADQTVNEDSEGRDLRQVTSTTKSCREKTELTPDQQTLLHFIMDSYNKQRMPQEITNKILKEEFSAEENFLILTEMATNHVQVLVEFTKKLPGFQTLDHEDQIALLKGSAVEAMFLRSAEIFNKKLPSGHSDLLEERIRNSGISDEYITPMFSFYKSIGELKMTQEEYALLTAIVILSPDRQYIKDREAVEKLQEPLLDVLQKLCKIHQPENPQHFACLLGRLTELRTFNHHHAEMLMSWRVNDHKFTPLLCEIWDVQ
How it was run: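 Readout: reporter transcript levels by RT-PCR with fluorescent capillary electrophoresis, from HepG2 cells transiently transfected with multiplexed cis-regulated reporters and dosed 24 h. Gain- or loss-of-signal fitted versus DMSO negative control.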

[3] = ATG_ISRE_CIS: Attagene CIS-FACTORIAL HepG2 Assay for human Interferon Regulatory Factor 1 (IRF1) binding to an Interferon-Stimulated Response Element (ISRE) (AID 2282948); conditions: HepG2 ISRE cis-reporter (Attagene), mRNA transcription readout; actives raise or lower the signal
How it was run: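 Endogenous transcription factor activity read as reporter transcript abundance via RT-PCR and capillary electrophoresis. HepG2 cells transiently transfected, 24 h chemical exposure. Gain or loss fitted against DMSO baseline.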

[4] = ATG_M_32_CIS: Attagene CIS-FACTORIAL HepG2 Assay for M32 Transcription Factor (Internal Marker) (AID 2282949); conditions: HepG2 Attagene cis-factorial M32 reporter, mRNA; actives raise or lower the signal;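 note: background control marker of the multiplexed CIS panel rather than a real target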
How it was run: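 Transient MRTU transfection of HepG2; 24 h compound treatment; TriZol RNA, oligo(dT) RT, reporter PCR, 6-FAM primer extension, HpaI cut, CE. Gain/loss of signal vs DMSO.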

[5] = target: Hypoxia-inducible factor 1-alpha (Homo sapiens) (UniProt Q16665); assay: ATG_HIF1a_CIS: Attagene CIS-FACTORIAL HepG2 Assay for human Hypoxia Inducible Factor 1 (HIF1A) (AID 2282951); conditions: HepG2 Attagene cis-factorial HIF1a reporter transcription; actives raise or lower the signal
Sequence of Hypoxia-inducible factor 1-alpha (Homo sapiens) (Q16665 whole entry, looked up): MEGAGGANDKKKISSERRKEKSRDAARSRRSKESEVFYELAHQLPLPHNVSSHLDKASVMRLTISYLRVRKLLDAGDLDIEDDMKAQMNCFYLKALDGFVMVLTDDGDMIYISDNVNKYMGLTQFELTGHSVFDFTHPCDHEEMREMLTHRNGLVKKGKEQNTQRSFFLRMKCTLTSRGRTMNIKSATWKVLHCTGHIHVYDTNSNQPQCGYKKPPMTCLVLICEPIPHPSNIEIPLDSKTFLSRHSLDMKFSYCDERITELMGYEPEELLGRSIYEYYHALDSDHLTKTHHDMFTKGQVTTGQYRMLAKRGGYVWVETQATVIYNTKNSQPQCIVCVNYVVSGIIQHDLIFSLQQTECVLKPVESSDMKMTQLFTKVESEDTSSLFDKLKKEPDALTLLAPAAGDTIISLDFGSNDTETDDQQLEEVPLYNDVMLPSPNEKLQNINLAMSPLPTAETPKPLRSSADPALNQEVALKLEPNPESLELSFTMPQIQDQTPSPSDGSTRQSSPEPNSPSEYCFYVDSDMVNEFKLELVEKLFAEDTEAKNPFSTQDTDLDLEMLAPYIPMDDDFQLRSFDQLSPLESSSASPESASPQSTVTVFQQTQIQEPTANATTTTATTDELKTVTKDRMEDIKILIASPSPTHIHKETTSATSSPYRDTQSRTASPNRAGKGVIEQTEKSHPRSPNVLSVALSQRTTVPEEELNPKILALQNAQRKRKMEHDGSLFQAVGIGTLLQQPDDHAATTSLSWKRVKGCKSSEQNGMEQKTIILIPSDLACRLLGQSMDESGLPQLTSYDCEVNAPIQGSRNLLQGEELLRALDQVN
How it was run: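 Cis-element reporter constructs were transiently transfected into HepG2 cells, which were treated for 24 h; reporter RNA was reverse-transcribed, amplified, labelled and resolved by capillary electrophoresis.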

[6] = target: Hepatocyte nuclear factor 6 (Homo sapiens) (UniProt Q9UBC0); assay: ATG_HNF6_CIS: Attagene CIS-FACTORIAL HepG2 Assay for human Hepatocyte Nuclear Factor 6 (HNF6) (AID 2282952); conditions: HepG2 Attagene cis-factorial HNF6 reporter transcription; actives raise or lower the signal
Sequence of Hepatocyte nuclear factor 6 (Homo sapiens) (Q9UBC0 whole entry, looked up): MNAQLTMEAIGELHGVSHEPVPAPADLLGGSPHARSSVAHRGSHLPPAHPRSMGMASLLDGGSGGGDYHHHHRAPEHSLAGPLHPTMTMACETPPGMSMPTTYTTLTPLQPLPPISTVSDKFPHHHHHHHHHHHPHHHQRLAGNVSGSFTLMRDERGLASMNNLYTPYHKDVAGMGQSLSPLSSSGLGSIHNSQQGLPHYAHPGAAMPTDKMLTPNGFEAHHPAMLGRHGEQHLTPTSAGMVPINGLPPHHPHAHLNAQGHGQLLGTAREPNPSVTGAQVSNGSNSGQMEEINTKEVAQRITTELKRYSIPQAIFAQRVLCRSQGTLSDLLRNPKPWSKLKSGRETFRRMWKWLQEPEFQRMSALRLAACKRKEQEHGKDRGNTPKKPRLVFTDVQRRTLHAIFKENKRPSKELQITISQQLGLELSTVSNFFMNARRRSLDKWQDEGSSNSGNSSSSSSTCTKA
How it was run: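 Endogenous transcription factor activity in human HepG2 liver cells was captured through cis-regulated reporter constructs. After 24 h treatment, reporter mRNA was measured by RT-PCR with capillary electrophoresis, and activity was fitted in both directions relative to DMSO.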

[7] = target: Heat shock factor protein 1 (Homo sapiens) (UniProt Q00613); assay: ATG_HSE_CIS: Attagene CIS-FACTORIAL HepG2 Assay for human Heat Shock Transcription Factor 1 (HSE) (AID 2282953); conditions: HepG2 HSE cis-reporter, Attagene RNA transcription; actives raise or lower the signal
Sequence of Heat shock factor protein 1 (Homo sapiens) (Q00613 whole entry, looked up): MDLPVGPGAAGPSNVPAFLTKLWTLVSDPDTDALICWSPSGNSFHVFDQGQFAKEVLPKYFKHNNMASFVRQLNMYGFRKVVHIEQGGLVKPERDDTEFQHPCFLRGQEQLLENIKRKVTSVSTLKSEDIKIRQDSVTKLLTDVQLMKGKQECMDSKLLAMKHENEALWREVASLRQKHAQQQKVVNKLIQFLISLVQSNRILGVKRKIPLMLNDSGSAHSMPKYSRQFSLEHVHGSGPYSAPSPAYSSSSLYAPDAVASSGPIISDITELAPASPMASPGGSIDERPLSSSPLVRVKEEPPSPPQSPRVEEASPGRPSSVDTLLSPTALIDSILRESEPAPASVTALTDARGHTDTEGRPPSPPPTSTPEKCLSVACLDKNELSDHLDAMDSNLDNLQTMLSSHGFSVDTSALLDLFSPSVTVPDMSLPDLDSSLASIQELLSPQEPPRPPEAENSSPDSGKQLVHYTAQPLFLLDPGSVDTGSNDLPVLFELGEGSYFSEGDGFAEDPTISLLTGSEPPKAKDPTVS
How it was run: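 After a 24 h incubation with test chemical, transfected HepG2 cells were harvested for RNA; reporter transcripts were measured by RT-PCR and capillary electrophoresis. Values reflect gain or loss of signal relative to DMSO.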

[8] = ATG_MRE_CIS: Attagene CIS-FACTORIAL HepG2 Assay for human Metal Responsive Element (MRE) (AID 2282954); conditions: HepG2 MRE cis-reporter transcription, Attagene multiplex; actives raise or lower the signal
How it was run: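 Readout: capillary electrophoresis of 6-FAM-labelled, HpaI-digested RT-PCR reporter products. System: HepG2 cells carrying transient multiplexed cis reporters, dosed 24 h. Analysis: bidirectional fit, DMSO baseline.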

[9] = ATG_GRE_CIS: Attagene CIS-FACTORIAL HepG2 Assay for human Glucocorticoid Response Elements (GRE) (AID 2282947); conditions: HepG2 GRE cis-reporter, Attagene multiplex mRNA; actives raise or lower the signal
How it was run: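 HepG2, transient cis-reporter transfection, 24 h. Reporter mRNA: RT-PCR then CE, fluorescence. Fit both directions vs DMSO.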

[10] = ATG_M_06_CIS: Attagene CIS-FACTORIAL HepG2 Assay for M06 Transcription Factor (Internal Marker) (AID 2282950); conditions: HepG2 Attagene CIS-FACTORIAL M06 internal marker reporter; actives raise or lower the signal
How it was run: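 Fluorescence-labelled RT-PCR products from cis-promoter reporter units, cut with HpaI and resolved by capillary electrophoresis, give the signal. Cells are human HepG2, dosed for 24 h. Serves as background control, fitted relative to DMSO.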

SMILES | outcome [1] | outcome [2] | outcome [3] | outcome [4] | outcome [5] | outcome [6] | outcome [7] | outcome [8] | outcome [9] | outcome [10] | AC50 [8] | AC50 [6] | AC50 [7] | AC50 [5]
CCC(C)n1c(=O)[nH]c(C)c(Br)c1=O (stereo unspecified) | inactive | inactive | inactive | inactive | inactive | inactive | inactive | inactive |  |  |  |  |  | 
N#Cc1c[nH]cc1-c1cccc2c1OC(F)(F)O2 | inactive |  | inactive | inactive | inactive | inactive | inactive |  | inactive | inactive | 8.67 µM (active) |  |  | 
COCc1cnc(C2=NC(C)(C(C)C)C(=O)N2)c(C(=O)O)c1 (stereo unspecified) | inactive | inactive | inactive | inactive |  | inactive | inactive | inactive | inactive |  |  |  |  | 
CCCCC(C#N)(Cn1cncn1)c1ccc(Cl)cc1 (stereo unspecified) | inactive |  | inactive | inactive |  | inactive | inactive | inactive | inactive |  |  |  |  | 
CCOc1nc(C(Cl)(Cl)Cl)ns1 | inactive |  | inactive | inactive | inactive | inactive | inactive | inactive |  | inactive |  |  |  | 
CSC(=O)c1c(C(F)F)nc(C(F)(F)F)c(C(=O)SC)c1CC(C)C | inactive |  | inactive | inactive | inactive | inactive | inactive | inactive | inactive |  |  |  |  | 
COC(=O)N(C(=O)N1CO[C@@]2(C(=O)OC)Cc3cc(Cl)ccc3C2=N1)c1ccc(OC(F)(F)F)cc1 | inactive |  | inactive | inactive | inactive | inactive | inactive |  | inactive |  | 2.11 µM (active) |  |  | 
N#CN=C1SCCN1Cc1ccc(Cl)nc1 | inactive |  | inactive | inactive |  | inactive | inactive | inactive | inactive |  |  |  |  | 
Nc1c(Cl)c(Cl)nc(C(=O)O)c1Cl | inactive |  | inactive | inactive | inactive | inactive | inactive | inactive | inactive |  |  |  |  | 
C=CCOC(=O)C(C)(C)OC(=O)c1cc(-n2c(=O)cc(C(F)(F)F)n(C)c2=O)ccc1Cl | inactive |  | inactive | inactive |  | inactive | inactive | inactive | inactive |  |  |  |  | 
COc1cc(Cl)c(OC)cc1Cl | inactive |  | inactive | inactive |  | inactive | inactive | inactive | inactive | inactive |  |  |  | 
O=C1C2CC=CCC2C(=O)N1SC(Cl)(Cl)Cl (stereo unspecified) | inactive |  | inactive | inactive | inactive | inactive | inactive | inactive |  | inactive |  |  |  | 
CCCC(=NOCC)C1=C(O)CC(CC(C)SCC)CC1=O (stereo unspecified) | inactive |  | inactive | inactive | inactive | inactive | inactive | inactive | inactive |  |  |  |  | 
CC1(C)CCC(=Cc2ccc(Cl)cc2)C1(O)Cn1cncn1 (stereo unspecified) | inactive |  | inactive | inactive | inactive | inactive | inactive | inactive | inactive |  |  |  |  | 
CC1(C)CON(Cc2ccccc2Cl)C1=O | inactive |  | inactive | inactive | inactive | inactive | inactive | inactive |  | inactive |  |  |  | 
CC(C)Oc1cccc(NC(=O)c2ccccc2C(F)(F)F)c1 | inactive |  | inactive | inactive |  | inactive | inactive |  | inactive |  | 28.7 µM (active) |  |  | 
CCCN(CC)CC1COC2(CCC(C(C)(C)C)CC2)O1 (stereo unspecified) | inactive |  | inactive | inactive |  |  |  |  | inactive |  | 50 µM (active) | 50 µM (active) | 60.3 µM (active) | 
CCSC(=O)N1CCCCCC1 | inactive |  | inactive | inactive |  | inactive | inactive | inactive |  |  |  |  |  | 
Clc1nc(Cl)nc(Nc2ccccc2Cl)n1 | inactive |  | inactive | inactive |  | inactive | inactive | inactive | inactive |  |  |  |  | 
O=C(Nc1ccccc1-c1ccc(Cl)cc1)c1cccnc1Cl | inactive |  | inactive | inactive |  | inactive | inactive | inactive | inactive |  |  |  |  | 

SMILES | outcome [1] | outcome [2] | outcome [3] | outcome [4] | outcome [5] | outcome [6] | outcome [7] | outcome [8] | outcome [9] | outcome [10] | AC50 [8] | AC50 [6] | AC50 [7] | AC50 [5]
CCOC(=O)C(C)OC(=O)c1cc(Oc2ccc(C(F)(F)F)cc2Cl)ccc1[N+](=O)[O-] (stereo unspecified) | inactive |  | inactive | inactive |  | inactive | inactive | inactive | inactive |  |  |  |  | 
CNC(=O)N(C)c1nnc(C(C)(C)C)s1 | inactive |  | inactive | inactive |  | inactive | inactive | inactive |  | inactive |  |  |  | 
CCNP(=S)(OC)O/C(C)=C/C(=O)OC(C)C (stereo unspecified) | inactive |  | inactive | inactive |  | inactive | inactive | inactive | inactive |  |  |  |  | 
CCOP(=S)(OCC)Oc1nc(Cl)n(C(C)C)n1 | inactive |  | inactive | inactive |  | inactive | inactive | inactive | inactive |  |  |  |  | 
CC(C)Nc1nc(Cl)nc(NC(C)C)n1 | inactive |  | inactive | inactive | inactive | inactive | inactive | inactive |  | inactive |  |  |  | 
CC(C)NC(=O)N1CC(=O)N(c2cc(Cl)cc(Cl)c2)C1=O | inactive |  | inactive | inactive |  | inactive |  | inactive |  |  |  |  |  | 
COC(=O)NS(=O)(=O)c1ccc(N)cc1 | inactive |  | inactive | inactive | inactive | inactive |  | inactive | inactive |  |  |  |  | 
CN/C(=N\[N+](=O)[O-])NCc1cnc(Cl)s1 | inactive |  | inactive | inactive | inactive | inactive | inactive | inactive |  |  |  |  |  | 
Cc1cnc(C2=NC(C)(C(C)C)C(=O)N2)c(C(=O)O)c1 (stereo unspecified) | inactive |  | inactive | inactive |  | inactive | inactive | inactive | inactive |  |  |  |  | 
C=C(C)CN(CC)c1c([N+](=O)[O-])cc(C(F)(F)F)cc1[N+](=O)[O-] | inactive |  | inactive | inactive |  | inactive | inactive | inactive | inactive | inactive |  |  |  | 
COC(=O)c1c(C(F)F)nc(C(F)(F)F)c(C2=NCCS2)c1CC(C)C | inactive |  | inactive | inactive |  | inactive | inactive |  |  | inactive | 18.5 µM (active) |  |  | 
CCN(CC)c1nc(C)cc(OP(=S)(OC)OC)n1 | inactive |  | inactive | inactive |  | inactive | inactive |  | inactive |  | 50 µM (active) |  |  | 50 µM (active)
CC(C)N1C(=O)c2ccccc2NS1(=O)=O | inactive |  | inactive | inactive |  | inactive | inactive | inactive | inactive |  |  |  |  | 
COP(=O)(OC)O/C(C)=C/C(=O)N(C)C | inactive |  | inactive | inactive |  | inactive | inactive | inactive |  | inactive |  |  |  | 
N#Cc1c(Cl)cccc1Cl | inactive |  | inactive | inactive |  | inactive | inactive | inactive | inactive |  |  |  |  | 
Cn1c(-c2ccccc2)cc(-c2ccccc2)[n+]1C | inactive |  | inactive | inactive |  | inactive | inactive | inactive | inactive |  |  |  |  | 
Nc1cnn(-c2ccccc2)c(=O)c1Cl | inactive |  | inactive | inactive |  | inactive | inactive | inactive | inactive | inactive |  |  |  | 
COP(=S)(OC)SCn1nnc2ccccc2c1=O | inactive |  | inactive | inactive |  | inactive | inactive |  |  |  | 17.3 µM (active) |  |  | 
Cc1cc(C)nc(Nc2ccccc2)n1 | inactive |  | inactive | inactive | inactive | inactive |  | inactive | inactive |  |  |  |  | 
